Data taken from PubChem BioAssay (NCATS).
Results filed as inconclusive are left out. Activity calls are given as the source filed them. The call rests on the fitted dose curve; in most records, active means well fitted curve in the direction sought with a large enough effect; inconclusive means small, poorly fitted or top-dose-only effect, or another doubt; inactive means no such curve, though single readings can be large; an effect the other way counts as inactive or inconclusive.

Assays:
[1] = Quantitative highthroughput screen to assess conditional lethalithy of NOMO1 cells grown in RPMI1640 with untreated serum (RPMI+s) (AID 1963876); settings: NOMO1 AML cells in RPMI+serum, CellTiter-Glo viability, 48 h; series mostly up to 45.8 µM; further: nearly all actives have a fitted effect of over 35% in size; further: potency means the concentration at half of the fitted maximal effect;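 on viability: 100% = DMSO wells and 0% = empty wells without cells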
How it was run: (§1)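 Each medium arm—HPLM with 10% dialyzed FBS, or RPMI1640 with 5 mM glucose and 10% untreated or dialyzed FBS—was screened against an 11-point, 3-fold compound titration for 48 h at 37 °C, with CellTiter-Glo luminescence as endpoint.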

[2] = Quantitative highthroughput screen to assess conditional lethalithy of NOMO1 cells grown in RPMI1640 with dialyzed fetal bovine serum (RPMI+ds) (AID 1963877); settings: NOMO1 in RPMI+dialyzed FBS viability, ATP luminescence, 48 h; series mostly up to 45.8 µM; further: nearly all actives have a fitted effect of over 30% in size; further: potency means the concentration at half of the fitted maximal effect;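 on viability: 100% = DMSO control wells and 0% = empty wells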
How it was run: as §1

[3] = Quantitative highthroughput screen to assess conditional lethalithy of P12 Ichikawa cells grown in Human Plasma-Like Medium with dialyzed fetal bovine serum (HPLM+ds) (AID 1963879); settings: ATP luminescence, 48 h; Potency: viability; series mostly up to 45.8 µM; further: nearly all actives have a fitted effect of over 35% in size; further: potency means the concentration at half of the fitted maximal effect
How it was run: as §1

[4] = Quantitative highthroughput screen to assess conditional lethalithy of SEM cells grown in RPMI1640 with dialyzed fetal bovine serum (RPMI+ds) (AID 1963884); settings: SEM B-ALL cells, RPMI+dialyzed FBS, CellTiter-Glo viability, 48 h; series mostly up to 45.8 µM; further: nearly all actives have a fitted effect of over 35% in size; further: potency means the concentration at half of the fitted maximal effect;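 on viability: 100% = DMSO control wells and 0% = empty wells without cells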
How it was run: as §1

[5] = Quantitative highthroughput screen to assess conditional lethalithy of NOMO1 cells grown in Human Plasma-Like Medium with dialyzed fetal bovine serum (HPLM+ds) (AID 1963878); settings: NOMO1 AML cells in HPLM+ds, CellTiter-Glo viability, 48 h; series mostly up to 45.8 µM;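 further: 100% = DMSO wells and 0% = empty wells on each plate; nearly all actives have a fitted effect of over 35% in size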
How it was run: as §1

[6] = Quantitative highthroughput screen to assess conditional lethalithy of SEM cells grown in Human Plasma-Like Medium with dialyzed fetal bovine serum (HPLM+ds) (AID 1963882); settings: SEM B-ALL cells in HPLM+ds, CellTiter-Glo viability, 48 h; series mostly up to 45.8 µM; further: nearly all actives have a fitted effect of over 35% in size; further: potency means the concentration at half of the fitted maximal effect
How it was run: as §1

[7] = Quantitative highthroughput screen to assess conditional lethalithy of SEM cells grown in RPMI1640 with unreated serum (RPMI+s) (AID 1963883); settings: SEM B-ALL cells, CellTiter-Glo viability, 48 h; series mostly up to 45.8 µM; further: nearly all actives have a fitted effect of over 35% in size; further: potency means the concentration at half of the fitted maximal effect;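 on viability: 100% = DMSO wells and 0% = empty wells without cells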
How it was run: as §1

[8] = Quantitative highthroughput screen to assess conditional lethalithy of P12 Ichikawa cells grown in RPMI1640 with dialyzed fetal bovine serum (RPMI+ds) (AID 1963880); settings: ATP luminescence, 48 h; Potency: P12-Ichikawa viability; series mostly up to 45.8 µM; further: nearly all actives have a fitted effect of over 35% in size; further: potency means the concentration at half of the fitted maximal effect;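 on viability: 100% = DMSO wells and 0% = empty wells on each plate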
How it was run: as §1

[9] = Quantitative highthroughput screen to assess conditional lethalithy of P12 Ichikawa cells grown in RPMI1640 with untreated serum (RPMI+s) (AID 1963881); settings: ATP luminescence, 48 h; Potency: viability; series mostly up to 45.8 µM; further: nearly all actives have a fitted effect of over 35% in size; further: potency means the concentration at half of the fitted maximal effect;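 on viability: 100% = DMSO wells and 0% = empty wells without cells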
How it was run: as §1

[10] = Viability qHTS for spleen associated tyrosine kinase inhibitor (SYKi) drug resistant MV4-11 cells (AID 1963824); settings: SYKi-resistant MV4-11 viability, CellTiter-Glo, 72 h; series mostly up to 45 µM; further: nearly all actives have a fitted effect of over 35% in size; further: potency means the concentration at half of the fitted maximal effect
How it was run: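 SYK-inhibitor-resistant MV4-11 AML cells were seeded at 500 per well onto compound and cultured 72 hours (37 °C, 5% CO2). CellTiter-Glo was then added, and after 10 min at room temperature, luminescence gave viability.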

[11] = Cellular viability qHTS for adrenocortical cancer (ACC) cell line NCI-H295R (AID 1963990); settings: CellTiter-Glo ATP luminescence, 48 h; series mostly up to 46.1 µM; further: nearly all actives have a fitted effect of over 60% in size; further: potency means the concentration at half of the fitted maximal effect
How it was run: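 CellTiter-Glo ATP luminescence, read 48 h after compound addition, measured viability of NCI-H295R adrenocortical cells grown serum-free with ITS. Final concentrations spanned up to 46 uM. Data normalized to DMSO and doxorubicin, fitted for IC50 and maximal response.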

[12] = Cellular viability qHTS for adrenocortical cancer (ACC) cell line SW-13 (AID 1963989); settings: SW-13 ACC cells viability, CellTiter-Glo, 48 h; activity (max response): stronger effect = lower value;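 further: cells grown in serum-free medium with ITS supplement; on the % scale 0 is the no-effect control and ±100 the full control effect; nearly all actives have a fitted effect of over 65% in size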
How it was run: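 Viability was read as CellTiter-Glo luminescence after 48 h compound treatment (up to 46 uM final) of SW-13 cells grown serum-free; titration curves were fit with a four-parameter logistic model to give IC50 and efficacy.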

c1ccc(CCCN2CCN(CCOC(c3ccccc3)c3ccccc3)CC2)cc1
inactive: Potency [1]

CC(=Cc1csc(C)n1)[C@@H]1C[C@H]2O[C@]2(C)CCC[C@H](C)[C@@H](O)[C@@H](C)C(=O)C(C)(C)[C@@H](O)CC(=O)O1
inactive: Potency [1] | Potency [2] | Potency [3] | Potency [4]

C[C@@H]1[C@H](O)[C@@H](C)C=CC=CCCC=CC=CC=CC=C[C@H](O[C@H]2O[C@@H](C)[C@H](O)[C@@H](N)[C@@H]2O)CC2O[C@](O)(C[C@@H](O)[C@H](O)CC[C@@H](O)C[C@@H](O)C[C@@H](O)CC(=O)O[C@H]1C)C[C@H](O)[C@H]2C(=O)O
inactive: Potency [1] | Potency [2] | Potency [5] | Potency [6] | Potency [7] | Potency [4]

C=C1C[C@H]2[C@H]3CCC(=O)[C@@]3(C)CC[C@@H]2[C@@]2(C)C=CC(=O)C=C12
inactive: Potency [1] | Potency [3]

C=CCON=C(C[C@H]1O[C@@H]2O[C@]3(C)CC[C@@H]4[C@H](C)CC[C@@H]([C@H]1C)[C@@]24OO3)[C@H]1O[C@@H]2O[C@]3(C)CC[C@H]4[C@H](C)CC[C@@H]([C@@H]1C)[C@@]24OO3
active: Potency [1] 833 nM | Potency [2] 743 nM | Potency [4] 935 nM

CC(=O)O[C@@]12CO[C@H]1C[C@H](O)[C@@]1(C)C(=O)[C@H](O)C3=C(C)[C@@H](O)C[C@@](O)([C@@H](OC(=O)c4ccccc4)[C@@H]21)C3(C)C
active: Potency [1] 14800 nM | Potency [2] 13200 nM | Potency [3] 10500 nM | Potency [8] 11800 nM | Potency [9] 9350 nM

C[C@]12Cc3nonc3C[C@@H]1CC[C@@H]1[C@@H]2CC[C@@]2(C)[C@H]1CC[C@]2(C)O
active: Potency [10] 16800 nM | Potency [11] 23100 nM

O=C(NCC1CCOCC1)c1cnc(Nc2ccc(Cl)cc2Cl)nc1C(F)(F)F
inactive: Potency [1] | Potency [2] | Potency [5] | Potency [3] | Potency [8] | Potency [9] | Potency [6] | Potency [4] | activity (max response) [12] -11.7% | Potency [11]

c1cc2c(cc1[C@H]1OC[C@H]3[C@H]1CO[C@H]3c1ccc3c(c1)OCO3)OCO2
inactive: Potency [1] | Potency [3] | Potency [8] | Potency [9] | Potency [6] | Potency [7]

CN(C)CCN(C)CCc1ccc(Cl)c(Cl)c1
inactive: Potency [1] | Potency [3] | Potency [8] | Potency [6] | Potency [7] | Potency [4] | activity (max response) [12] -5.37% | Potency [11]

CCN1C[C@]2(OC(=O)c3ccccc3NC(C)=O)CC[C@H](OC)[C@@]34[C@H]5CC6[C@@H](OC)C[C@](O)(C(C[C@@H]23)[C@@H]14)[C@@]5(O)[C@@H]6OC
active: Potency [7] 6620 nM
inactive: Potency [1] | Potency [3] | Potency [8] | Potency [9] | Potency [6] | activity (max response) [12] -5.39% | Potency [11]

CC=C(C)C(=O)O[C@H]1C(C)=C2[C@@H]3OC(=O)[C@@](C)(O)[C@@]3(O)[C@@H](OC(=O)CCC)C[C@](C)(OC(C)=O)[C@@H]2[C@@H]1OC(=O)CCCCCCC
active: Potency [1] 93.5 nM | Potency [3] 118 nM | Potency [8] 132 nM | Potency [6] 59 nM

CC(C)(O)C=CC(=O)[C@](C)(O)[C@H]1[C@H](O)C[C@]2(C)[C@@H]3CC=C4[C@@H](C=C(O)C(=O)C4(C)C)[C@]3(C)C(=O)C[C@@]12C
active: Potency [1] 187 nM | Potency [3] 166 nM | Potency [4] 66.2 nM

CCOC(=O)c1cncn1[C@H](C)c1ccccc1
inactive: Potency [1] | Potency [2] | Potency [8] | Potency [7]

C[C@]12CC[C@H]3[C@@H](CCC4=CC(=O)CC[C@@]43C)[C@H]1CC[C@H]2O
inactive: Potency [1] | Potency [8] | Potency [9] | Potency [6]

C=CC(=O)NCNC(=O)C=C
inactive: Potency [10] | Potency [11]

COc1cc2cc(c1Cl)N(C)C(=O)C[C@H](OC(=O)C(C)C)[C@]1(C)O[C@H]1[C@H](C)[C@@H]1C[C@@](O)(NC(=O)O1)[C@H](OC)C=CC=C(C)C2
inactive: Potency [1] | Potency [2] | Potency [3] | Potency [8] | Potency [6]

CC(=O)Nc1ccc(OC[C@](C)(O)C(=O)Nc2ccc([N+](=O)[O-])c(C(F)(F)F)c2)cc1
inactive: Potency [1] | Potency [5] | activity (max response) [12] 0.634% | Potency [11]

COC1=CC(C)=C[C@@H](C)[C@@H](O)[C@@H](C)CC(C)=CC=C[C@H](OC)[C@H]([C@@H](C)[C@@H](O)[C@H](C)[C@@]2(O)C[C@@H](O)[C@H](C)[C@@H](C(C)C)O2)OC1=O
active: Potency [1] 105 nM | Potency [8] 66.2 nM

NC1=NC(=O)N2CC12 (stereo not drawn)
active: Potency [1] 5900 nM | Potency [3] 7430 nM | Potency [6] 3320 nM
inactive: activity (max response) [12] -7.87% | Potency [11]
